Inconclusive results are not listed. Active and inactive are the calls of the source. Calls follow the shape of the dose curve; as a rule, active = well fitted curve in the direction sought with a large enough effect; inconclusive = small, poorly fitted or top-dose-only effect, or another doubt; inactive = no such curve, though single readings can be large; an effect the other way counts as inactive or inconclusive.
Tests used:
[1] = target: Rap guanine nucleotide exchange factor 3 (Homo sapiens) (UniProt O95398); test: Confirmatory qHTS for antagonist of cAMP-regulated guanine nucleotide exchange factor 3 (EPAC1) (AID 1645880); conditions: EPAC1 Rap1B-BODIPY-GDP exchange, fluorescence; series mostly up to 115 µM; also: nearly all actives have a fitted effect of over 55% in size; also: potency is read from the fitted curve at half-maximal effect
In short: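 Nucleotide exchange uses 100 nM EPAC1, 250 nM RAP1B-BODIPY-GDP and 50 uM GDP, with compounds in a concentration-titration series. After 5 min at room temperature, fluorescence (480 nm ex/540 nm em) is read every 5 min for 30 min. Data are normalized to control ATA and DMSO.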

[2] = target: Rap guanine nucleotide exchange factor 3 (Homo sapiens) (UniProt O95398); test: Confirmatory qHTS for agonist of cAMP-regulated guanine nucleotide exchange factor 3 (EPAC1) (AID 1645881); conditions: EPAC1 Rap1B BODIPY-GDP exchange fluorescence; series mostly up to 154 µM; also: nearly all actives have a fitted effect of over 75% in size; also: potency is read from the fitted curve at half-maximal effect;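 as to activation: EPAC1 catalysed release of BODIPY-GDP from Rap1B seen as fluorescence loss; 100% = effect of cAMP agonist control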
[3] = target: Rap guanine nucleotide exchange factor 4 (Homo sapiens) (UniProt Q8WZA2); test: Confirmatory qHTS for agonist of cAMP-regulated guanine nucleotide exchange factor 4 (EPAC2) (AID 1645884); conditions: EPAC2 GEF activity, Rap1B-BODIPY-GDP fluorescence; series mostly up to 154 µM;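 also: nucleotide exchange releases bodipy-GDP from Rap1 and this lowers its fluorescence; nearly all actives have a fitted effect of over 65% in size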; also: potency is read from the fitted curve at half-maximal effect; as to activation: % is scaled to controls: 0 for no effect and ±100 for the full control effect
[4] = target: Rap guanine nucleotide exchange factor 4 (Homo sapiens) (UniProt Q8WZA2); test: Confirmatory qHTS for antagonist of cAMP-regulated guanine nucleotide exchange factor 4 (EPAC2) (AID 1645885); conditions: EPAC2 Rap1B-BODIPY-GDP exchange fluorescence, biochemical; series mostly up to 12.7 µM; also: nearly all actives have a fitted effect of over 25% in size; also: potency is read from the fitted curve at half-maximal effect; as to activity change, negative = inhibition: % is scaled to controls: 0 for no effect and ±100 for the full control effect
[5] = target: Rap guanine nucleotide exchange factor 3 (Homo sapiens) (UniProt O95398); test: Counterscreen qHTS for antagonist of cAMP-regulated guanine nucleotide exchange factor 3 (EPAC1) (AID 1645888); conditions: Rap1B-BODIPY-GDP nucleotide exchange, fluorescence; series mostly up to 154 µM;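 also: fluorescence loss as bound BODIPY-GDP is released from Rap1B; % of control where 0% means no effect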
In short: (§1)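 Rap1B–BODIPY-GDP (250 nM) with 50 uM GDP; compounds pin-transferred to 9.74 nM–152 uM final (activator) or from 7.32 nM upwards (inhibitor). Fluorescence Ex/Em 480/540 nm read at 5 and 30 min, then after adding cAMP or buffer, at room temperature.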

[6] = target: Rap guanine nucleotide exchange factor 3 (Homo sapiens) (UniProt O95398); test: Counterscreen qHTS for agonist of cAMP-regulated guanine nucleotide exchange factor 3 (EPAC1) (AID 1645889); conditions: EPAC1 Rap1B-BODIPY-GDP exchange, fluorescence; series mostly up to 154 µM; also: nearly all actives have a fitted effect of over 40% in size; also: potency is read from the fitted curve at half-maximal effect; as to activation: % of control where 0% means no effect
In short: as §1

Rap guanine nucleotide exchange factor 3 (Homo sapiens), sequence (O95398 whole entry, looked up): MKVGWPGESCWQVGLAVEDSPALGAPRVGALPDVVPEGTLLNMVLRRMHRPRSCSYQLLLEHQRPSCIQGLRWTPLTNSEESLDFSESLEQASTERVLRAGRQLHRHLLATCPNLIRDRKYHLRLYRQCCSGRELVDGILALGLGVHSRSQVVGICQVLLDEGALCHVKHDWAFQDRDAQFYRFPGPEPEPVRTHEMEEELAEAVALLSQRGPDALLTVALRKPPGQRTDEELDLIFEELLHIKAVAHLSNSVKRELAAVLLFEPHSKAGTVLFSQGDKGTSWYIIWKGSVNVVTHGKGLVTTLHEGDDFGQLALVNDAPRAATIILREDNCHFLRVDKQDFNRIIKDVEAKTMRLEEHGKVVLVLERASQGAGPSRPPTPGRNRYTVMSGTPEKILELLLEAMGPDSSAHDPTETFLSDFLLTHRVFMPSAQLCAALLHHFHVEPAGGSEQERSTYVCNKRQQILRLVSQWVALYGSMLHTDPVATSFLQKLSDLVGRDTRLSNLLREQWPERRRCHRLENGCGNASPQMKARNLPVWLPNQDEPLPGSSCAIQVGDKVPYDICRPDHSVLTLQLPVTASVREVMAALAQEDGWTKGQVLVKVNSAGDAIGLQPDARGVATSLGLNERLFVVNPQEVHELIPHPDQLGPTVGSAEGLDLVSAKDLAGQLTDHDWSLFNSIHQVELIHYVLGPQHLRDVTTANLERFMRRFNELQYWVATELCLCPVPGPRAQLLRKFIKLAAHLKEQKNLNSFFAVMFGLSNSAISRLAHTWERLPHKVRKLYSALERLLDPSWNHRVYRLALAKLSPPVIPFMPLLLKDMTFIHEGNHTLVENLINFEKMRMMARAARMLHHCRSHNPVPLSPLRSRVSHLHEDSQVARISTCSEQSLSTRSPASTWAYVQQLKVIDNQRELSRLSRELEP
Rap guanine nucleotide exchange factor 4 (Homo sapiens), sequence (Q8WZA2 whole entry, looked up): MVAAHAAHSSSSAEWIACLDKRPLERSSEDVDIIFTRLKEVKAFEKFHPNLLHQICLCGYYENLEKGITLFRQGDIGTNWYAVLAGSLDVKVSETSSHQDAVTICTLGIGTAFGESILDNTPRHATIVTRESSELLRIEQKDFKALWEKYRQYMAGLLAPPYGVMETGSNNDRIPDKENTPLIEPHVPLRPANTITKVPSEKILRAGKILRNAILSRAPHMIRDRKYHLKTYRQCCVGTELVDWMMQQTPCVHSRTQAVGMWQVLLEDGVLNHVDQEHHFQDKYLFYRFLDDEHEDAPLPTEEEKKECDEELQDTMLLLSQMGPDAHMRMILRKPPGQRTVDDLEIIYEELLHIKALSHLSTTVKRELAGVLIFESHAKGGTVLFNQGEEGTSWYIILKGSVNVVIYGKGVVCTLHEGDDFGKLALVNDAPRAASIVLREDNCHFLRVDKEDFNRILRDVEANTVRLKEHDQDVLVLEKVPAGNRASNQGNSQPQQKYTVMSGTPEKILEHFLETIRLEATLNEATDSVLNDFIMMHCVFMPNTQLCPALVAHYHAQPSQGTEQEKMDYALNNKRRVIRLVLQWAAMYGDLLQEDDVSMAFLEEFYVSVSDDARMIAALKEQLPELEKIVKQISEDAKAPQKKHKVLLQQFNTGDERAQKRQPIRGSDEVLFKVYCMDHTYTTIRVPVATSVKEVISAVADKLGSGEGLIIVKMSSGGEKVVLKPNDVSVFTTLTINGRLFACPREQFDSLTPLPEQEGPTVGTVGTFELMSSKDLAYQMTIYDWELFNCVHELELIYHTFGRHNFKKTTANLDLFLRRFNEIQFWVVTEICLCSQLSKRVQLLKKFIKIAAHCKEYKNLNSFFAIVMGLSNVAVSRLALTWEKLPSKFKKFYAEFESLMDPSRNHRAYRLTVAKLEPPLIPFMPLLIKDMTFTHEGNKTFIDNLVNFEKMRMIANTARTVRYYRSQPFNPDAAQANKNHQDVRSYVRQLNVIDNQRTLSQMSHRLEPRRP

COc1cc(/C=N/NC(=O)c2ccc3c(c2)OCCO3)cc(Br)c1O
inactive: Potency [2] | Potency [3] | Potency [4] | Potency [5] | Potency [6]
active: Potency [1] 42.6 µM

CN(C)c1ccc(C(O)c2cc3ccccc3s2)cc1 (stereo not given)
inactive: Potency [1] | Potency [2] | Potency [3] | Potency [4] | Potency [5] | Potency [6]

Cc1cc2c(c(=O)o1)C(c1ccc([N+](=O)[O-])o1)C(C#N)=C(N)O2 (stereo not given)
inactive: Potency [1] | Potency [2] | Potency [3] | Potency [4] | Potency [5] | Potency [6]

CCCCC(CC)Cn1c(Oc2ccccc2)nc2c1c(=O)n(C)c(=O)n2C (stereo not given)
inactive: Potency [1] | Potency [2] | Potency [3] | Potency [4] | Potency [5] | Potency [6]

COc1cn(CC(=O)Nc2cccc(C)c2C)c(CN2CCCCC2)cc1=O
inactive: Potency [1] | Potency [2] | Potency [3] | Potency [4] | Potency [5] | Potency [6]

COc1ccccc1NC(=O)C(C)OC(=O)COc1cccc2c1OC(C)(C)C2 (stereo not given)
inactive: Potency [1] | Potency [2] | activation [3] 2.07% [at 17.1 µM, percent relative to cAMP agonist control] | Potency [4] | activity change, negative = inhibition [5] -14.5% [at 30.8 µM] | activation [6] 7.64% [at 30.8 µM]

Cc1ccccc1S(=O)(=O)N1C(c2ccc(Cl)c(Cl)c2)CC=C(C(=O)O)C1c1cccc(Br)c1 (stereo not given)
active: Potency [1] 75.7 µM
inactive: Potency [2] | Potency [3] | Potency [4] | Potency [5] | Potency [6]

O=C(O)c1cccc(NC(=O)c2cn(-c3ccccc3)nc2-c2cc3ccccc3o2)c1
active: Potency [1] 50.1 µM
inactive: Potency [2] | activation [3] 0.161% [at 17.1 µM, percent relative to cAMP agonist control] | Potency [4] | activity change, negative = inhibition [5] -4.75% [at 30.8 µM] | activation [6] 16.8% [at 30.8 µM]

Cc1ccccc1OCc1nc2ccccc2n1Cc1ccccc1Cl
inactive: Potency [1] | Potency [2] | Potency [3] | Potency [4] | Potency [5] | Potency [6]

COc1cc(/C=C(\C#N)C(=O)NC(C)C)cc(Cl)c1O
inactive: Potency [1] | Potency [2] | Potency [3] | Potency [4] | Potency [5] | Potency [6]

C=CCOc1ccc(/C=C2\SC(=S)N(NS(=O)(=O)c3ccccc3)C2=O)cc1
inactive: Potency [2] | Potency [3] | Potency [5] | Potency [6]
active: Potency [1] 47.8 µM | Potency [4] 42.6 µM

CC(=O)NC(CCS(C)(=O)=O)C(=O)Nc1cc(C)on1 (stereo not given)
inactive: Potency [1] | Potency [2] | Potency [3] | Potency [4] | Potency [5] | Potency [6]

Cc1ccc2nc(-c3ccccc3)cc(C(=O)N3CC(C)OC(C)C3)c2c1 (stereo not given)
inactive: Potency [1] | Potency [2] | Potency [3] | Potency [4] | Potency [5] | Potency [6]

COc1ccccc1/C=C/C=C1\Oc2c(ccc(O)c2CN(C)C)C1=O
inactive: Potency [1] | Potency [4] | Potency [5]
active: Potency [2] 89.1 µM | Potency [3] 112 µM | Potency [6] 63.1 µM

CC(=O)Nc1ccc(CNc2nc3cc(-c4ccsc4)sc3c(=O)n2C)cc1
inactive: Potency [1] | Potency [2] | activation [3] -3.78% [at 17.1 µM, percent relative to cAMP agonist control] | Potency [4] | activity change, negative = inhibition [5] 16% [at 30.8 µM] | activation [6] 36.9% [at 30.8 µM]

O=C(c1ccccc1[N+](=O)[O-])N1CCN(c2ccc(N3CCOCC3)nn2)CC1
inactive: Potency [1] | Potency [2] | Potency [3] | Potency [4] | Potency [5] | Potency [6]

CNC(=O)NC(=O)C(NC1CCCc2ccccc21)c1ccccc1 (stereo not given)
active: Potency [4] 47.8 µM
inactive: Potency [1] | Potency [2] | Potency [3] | Potency [5] | Potency [6]

COc1ccc(NC(=O)CS(=O)(=O)Cc2ccccc2)c([N+](=O)[O-])c1
inactive: Potency [1] | Potency [2] | activation [3] 7.06% [at 17.1 µM, percent relative to cAMP agonist control] | Potency [4] | activity change, negative = inhibition [5] -9.05% [at 30.8 µM] | activation [6] 8.04% [at 30.8 µM]

CC(C)CCNC1c2ccccc2C(=O)N1Cc1ccccc1 (stereo not given)
inactive: Potency [1] | Potency [2] | activation [3] 11.2% [at 17.1 µM, percent relative to cAMP agonist control] | Potency [4] | activity change, negative = inhibition [5] -10.7% [at 30.8 µM] | activation [6] 2.24% [at 30.8 µM]

CC1CN(C(=O)COC(=O)COc2ccc(C#N)cc2)CC(C)O1 (stereo not given)
inactive: Potency [1] | Potency [2] | activation [3] -1.51% [at 17.1 µM, percent relative to cAMP agonist control] | Potency [4] | activity change, negative = inhibition [5] -3.73% [at 30.8 µM] | activation [6] 1.53% [at 30.8 µM]

CC(C)CC(C(=O)NC1CCCCC1)N(Cc1ccccc1)C(=O)c1snc(C(N)=O)c1N (stereo not given)
inactive: Potency [1] | Potency [2] | activation [3] 1.37% [at 17.1 µM, percent relative to cAMP agonist control] | Potency [4] | activity change, negative = inhibition [5] -17.8% [at 30.8 µM] | activation [6] 19% [at 30.8 µM]

Oc1ccc(/C=N/Nc2ncnc3c2ncn3Cc2ccccc2)cc1O
inactive: Potency [2] | activation [3] 4.96% [at 17.1 µM, percent relative to cAMP agonist control] | Potency [4] | activity change, negative = inhibition [5] -13.7% [at 30.8 µM] | activation [6] 1.06% [at 30.8 µM]
active: Potency [1] 3.55 µM

N#C/C(=C(/O)CCl)c1nc2c(s1)CCc1ccccc1-2
inactive: Potency [2] | Potency [3] | Potency [4] | Potency [5] | Potency [6]
active: Potency [1] 6.75 µM

COC(=O)C1=C(C)N(Cc2ccco2)C(=O)/C1=C\c1ccc(N(C)C)cc1
inactive: Potency [1] | Potency [2] | Potency [3] | Potency [4] | Potency [5] | Potency [6]

CCOC(=O)c1c(CC(C)C)csc1N
inactive: Potency [1] | Potency [2] | Potency [3] | Potency [4] | Potency [5] | Potency [6]

CC1CCC2=NN(C(=O)c3ccco3)C(O)(C(F)(F)F)C2C1 (stereo not given)
inactive: Potency [1] | Potency [2] | activation [3] 4.2% [at 17.1 µM, percent relative to cAMP agonist control] | Potency [4] | activity change, negative = inhibition [5] -9.1% [at 30.8 µM] | activation [6] -2.19% [at 30.8 µM]

Cc1[nH]c2ccccc2c1C(=O)C(C)OC(=O)c1ccc(Cl)nc1 (stereo not given)
inactive: Potency [1] | Potency [2] | activation [3] 9.38% [at 17.1 µM, percent relative to cAMP agonist control] | Potency [4] | activity change, negative = inhibition [5] -3.94% [at 30.8 µM] | activation [6] 19.4% [at 30.8 µM]

CC(=O)CCc1oc2ccc(C)cc2c1-c1ccc(C)o1
inactive: Potency [1] | Potency [2] | activation [3] 9.77% [at 17.1 µM, percent relative to cAMP agonist control] | Potency [4] | activity change, negative = inhibition [5] -33.7% [at 30.8 µM] | activation [6] 31.9% [at 30.8 µM]

CCC(C)NC(=O)CS(=O)Cc1nc(-c2ccccc2C)oc1C (stereo not given)
inactive: Potency [1] | Potency [2] | Potency [3] | Potency [4] | Potency [5] | Potency [6]

COc1ccc(N(C)S(=O)(=O)c2cccc3nsnc23)cc1
inactive: Potency [1] | Potency [2] | Potency [3] | Potency [4] | Potency [5] | Potency [6]

CCOc1ccccc1NC(=O)COC(=O)c1ccc(S(=O)(=O)N2CCCC2)cc1
inactive: Potency [1] | Potency [2] | Potency [3] | Potency [4] | Potency [5] | Potency [6]

COc1cccc(C2c3[nH]c4ccccc4c3CCN2Cc2ncc[nH]2)c1 (stereo not given)
inactive: Potency [1] | Potency [2] | activation [3] 1.64% [at 17.1 µM, percent relative to cAMP agonist control] | Potency [4] | activity change, negative = inhibition [5] -8.75% [at 30.8 µM] | activation [6] 15.1% [at 30.8 µM]

C=CCc1cc(/C=C/c2nc(O)c([N+](=O)[O-])c(=O)[nH]2)cc(OC)c1O
inactive: Potency [2] | Potency [3] | Potency [4] | Potency [5] | Potency [6]
active: Potency [1] 33.8 µM

COc1ccccc1CCc1nnc(CCC(=O)N(C)Cc2cccc3ncccc23)o1
inactive: Potency [1] | Potency [2] | Potency [3] | Potency [4] | Potency [5] | Potency [6]

c1ccc(OCCCn2ccnc2)cc1
inactive: Potency [1] | Potency [2] | Potency [3] | Potency [4] | Potency [5] | Potency [6]
